Shown are actives, neighbours in structure and some others; about 4.8% of the full set was active somewhere.
DAX1 inh-1: NR0B1 (DAX1) inhibition; P51843; HEK293 Gal4-DAX1 luciferase reporter, luminescence; inhibition, % at 6.75 µM; 0.99% of 340,000 active; AID 504766;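 active = inhibition above the mean over all tested compounds plus 3 SD, cut at about 4.2% in these data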;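 also: inhibition shows as a rise in luminescence from relieved DAX1 repression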
Target sequence (P51843 207-470 limits assumed): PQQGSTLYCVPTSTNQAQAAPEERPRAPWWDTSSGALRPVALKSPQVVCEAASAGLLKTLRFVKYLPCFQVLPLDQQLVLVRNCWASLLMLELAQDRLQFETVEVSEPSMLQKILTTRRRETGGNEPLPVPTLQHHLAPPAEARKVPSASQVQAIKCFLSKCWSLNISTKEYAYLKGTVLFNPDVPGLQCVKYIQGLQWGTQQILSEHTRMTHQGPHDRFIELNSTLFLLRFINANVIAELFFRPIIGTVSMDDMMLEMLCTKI
ssDAF-12 act: activators of S. stercoralis DAF-12 nuclear receptor; HEK293 ssDAF-12/GRIP1 lit1-tk-luc reporter, luminescence; % of 3 µM dafachronic acid response; activation, % at 6.8 µM; 1% of 370,000 active;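 active = activation above the mean over all tested compounds plus 3 SD, cut at about 0.9% in these data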
hgDAF12 agonist: agonists of H. glycines DAF-12 nuclear receptor; AID 687014; 1.8% of 370,000 active; activation, % at 6.8 µM; HEK293 GAL4-hgDAF12 UAS-luciferase reporter, agonist luminescence; normalized to butyrate control;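 active = activation above a cutoff set at the mean of all screened compounds plus 3 SD, cut at about 10% in these data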
DAX1 inh-2: inhibitors of DAX1 repression of SF-1 activated StAR promoter | AID 652010 | inhibition, % at 6.8 µM | 1.1% of 370,000 active | HEK293T StAR-luciferase reporter, SF-1/DAX-1 repression relief;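 active = inhibition above the mean over all tested compounds plus 3 SD, cut at about 3.6% in these data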;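 also: higher inhibition means more luminescence from relief of DAX-1 repression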
hcDAF12 agonist: activators of H. contortus DAF-12 nuclear receptor. HEK293 hcDAF-12 lit1-tk-luc reporter, luminescence; 0% DMSO, 100% Δ7-dafachronic acid. activation, % at 6.8 µM. 1.4% of 370,000 active. AID 652067;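 active = activation above the mean of all tested compounds plus 3 SD, cut at about 5.5% in these data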
SMARCA2 act: SMARCA2 function activation, primary screen; 1% of 370,000 active; MG213 cells, MMTV-luciferase reporter, dexamethasone, overnight; activation, % at 9.1 µM; in the data active = activation above about 7.8%
SMARCA2 act conf: SMARCA2 activation, confirmation screen | shares compounds with SMARCA2 act | MG213 cells, MMTV-luciferase with dexamethasone, luminescence, overnight; MG213 cells expressing E1A, Rb sequestered; DMSO wells 0%, reference activator 100% | activation, % at 9.1 µM | 30% of 3,500 active;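 active = activation above its plate's cutoff, the mean activation of tested wells plus 3 SD, cut at about 7.9% in these data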
VP16 Luc act: activates GAL4-VP16 luciferase, flagging SMARCA2 activator hits; HEK293 GAL4-VP16 pG5luc reporter, luciferase luminescence; scaled: DMSO wells 0%, SAHA wells 100%; 41% of 3,500 active; shares compounds with SMARCA2 act; activation, % at 9.1 µM;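 active = activation above the solvent-only control well mean plus 3 SD, averaged across control plates, cut at about 5.2% in these data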
Large screens that a line does not name were inactive (follow-up assays come after a bar, where shown).

CCCCOc1ccc(C(=O)NCCc2cccs2)cc1	none (no result: ssDAF-12 act, hgDAF12 agonist, DAX1 inh-2, hcDAF12 agonist, SMARCA2 act)
CC(C)Nc1ccc(Nc2ccnc3cc4ccccc4cc23)cc1	SMARCA2 act 12.3 | SMARCA2 act conf 9.1 | VP16 Luc act inactive
COc1cccc(C(=O)Nc2ccc(-c3nnc(-c4ccco4)o3)cc2)c1	none
CCC(NC(=O)NNC(N)=S)(C(F)(F)F)C(F)(F)F	none
CCOc1ccc(NC(=O)N(O)C2(C#N)CCCCC2)cc1	none
COc1ccc(NC(=O)c2cc(-c3cc(C)cc(F)c3)n[nH]2)cc1OC	none (no result: DAX1 inh-1)
Cc1cc(C(=O)Nc2nc3ccc(S(C)(=O)=O)cc3s2)c(C)o1	SMARCA2 act 10.3 | SMARCA2 act conf inactive | VP16 Luc act 5.8
CC(=O)Nc1ccc(NC(=O)c2ccc(-c3c(C)noc3C)c3ccoc23)cc1	SMARCA2 act 8.6 (no result: DAX1 inh-1) | SMARCA2 act conf inactive | VP16 Luc act 10
CS/C(=C/[N+](=O)[O-])Nc1cccc2c1C(C)CC2(C)C (centres undefined)	none
Cc1cccc(-c2noc(CSc3ccccc3)n2)c1	none
COc1c(F)c(F)c(C(=O)Nc2ccccc2N2CCN(C(=O)C(C)C)CC2)c(F)c1F	SMARCA2 act 8.0 | SMARCA2 act conf inactive | VP16 Luc act inactive
Clc1ccc(-c2csc(Nc3ccccc3)[n+]2Cc2ccco2)c(Cl)c1	SMARCA2 act 9.0 | SMARCA2 act conf inactive | VP16 Luc act 6.1
Cc1ccc(C=C2C=C(c3ccccc3)OC2=O)cc1	SMARCA2 act 8.6 | SMARCA2 act conf inactive | VP16 Luc act 6.1
COc1cc(F)ccc1Oc1cccc2c1S(=O)(=O)N(C1CC1)C[C@@H](COCc1ccccc1)O2	none (no result: DAX1 inh-1)
CC(OC(=O)c1cccc(S(=O)(=O)N2CCCC2)c1)C(=O)NC1CCCCC1C (centres undefined)	none
COc1ccc([N+](=O)[O-])cc1NCC(=O)Nc1cccc(S(=O)(=O)N2CCCC2)c1	none
COc1ccc(-c2cc(C(=O)N3CCCC3)no2)cc1OC	none
CS(=O)(=O)c1ccc(C(=O)OCC(=O)N2CCOCC2)cc1[N+](=O)[O-]	SMARCA2 act 8.2 (no result: DAX1 inh-1) | SMARCA2 act conf 18 | VP16 Luc act inactive
CCOc1ccccc1C(=O)N[C@H](C(=O)OCC(=O)Nc1nnc(-c2ccccc2)o1)C(C)C	none
CCN(CC)CCn1c(NCc2nc3ccccc3n2Cc2ccccc2)nc2ccccc21	SMARCA2 act 9.0 | SMARCA2 act conf inactive | VP16 Luc act 5.5
Nc1ncnc2c1ncn2C1OC(CO)C(O)C1O (centres undefined)	SMARCA2 act 8.6 | SMARCA2 act conf inactive | VP16 Luc act inactive
CC(C)(C)c1ccc(C(=O)Nc2cc(Cl)ccc2-c2nn[nH]n2)cc1	none (no result: DAX1 inh-1, DAX1 inh-2, SMARCA2 act)
COc1cccc(-n2c(Cc3cc(=O)[nH]c(=O)[nH]3)nnc2SCC(=O)N2CCCC2)c1	none
O=C(CSc1ccccn1)Nc1ccc2c(c1)OCCO2	SMARCA2 act 8.4 | SMARCA2 act conf 8.4 | VP16 Luc act 12
Cc1ccc(NCCC(=O)c2cccc([N+](=O)[O-])c2)cc1	SMARCA2 act 9.4 | SMARCA2 act conf 8.0 | VP16 Luc act inactive
Cc1ccccc1CSc1n[nH]c(NS(=O)(=O)c2ccccc2)n1	SMARCA2 act 8.0 | SMARCA2 act conf inactive | VP16 Luc act inactive
S=C(NC1CCCCC1)N1CCOCCOCCN(C(=S)NC2CCCCC2)CCOCC1	none (no result: DAX1 inh-1)
COc1ccc2c(=O)cc(-c3ccccc3F)oc2c1	SMARCA2 act 9.9 | SMARCA2 act conf 8.4 | VP16 Luc act 5.6
CC(C)C[C@@H](CN)NC(=O)c1nc[nH]c1C(=O)N[C@@H](C)C(=O)CNC[C@H](C)NC(=O)c1nc[nH]c1C(=O)N[C@@H](Cc1ccccc1)C(=O)O	none
O=C(Nc1cccc([N+](=O)[O-])c1)Nc1ccc2c(c1)CCC2	none
COc1cc(OC)c(-c2nn3c(C4CCCCC4)nnc3s2)cc1OC	SMARCA2 act 8.3 | SMARCA2 act conf inactive | VP16 Luc act inactive

Assay outcomes: PubChem BioAssay, The Scripps Research Institute Molecular Screening Center
